Screening results from PubChem BioAssay.
MITF TRPM1 inh = inhibitors of MITF-driven TRPM1 promoter in melanoma cells | SK-MEL-5 TRPM1 promoter luciferase, 24 h | inhibition, % at 12.5 µM | actives 0.83% (n = 330,000) | AID 488899;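 active = mean inhibition across replicates of 60% or more, whatever share of single replicates reaches that level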
ABHD5 PLIN5 PPI = inhibitors of human ABHD5-perilipin-5 interaction; Split G. princeps luciferase complementation, luminescence, 4 h; inhibition, % at 4 µM; actives 0.78% (n = 360,000); AID 602281;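 active = inhibition above the mean inhibition across every tested compound plus 3 SD, cut at about 22% in these data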;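 note: 0% = DMSO only wells and the 100% control is not disclosed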
Target sequence (Q00G26 whole entry, looked up): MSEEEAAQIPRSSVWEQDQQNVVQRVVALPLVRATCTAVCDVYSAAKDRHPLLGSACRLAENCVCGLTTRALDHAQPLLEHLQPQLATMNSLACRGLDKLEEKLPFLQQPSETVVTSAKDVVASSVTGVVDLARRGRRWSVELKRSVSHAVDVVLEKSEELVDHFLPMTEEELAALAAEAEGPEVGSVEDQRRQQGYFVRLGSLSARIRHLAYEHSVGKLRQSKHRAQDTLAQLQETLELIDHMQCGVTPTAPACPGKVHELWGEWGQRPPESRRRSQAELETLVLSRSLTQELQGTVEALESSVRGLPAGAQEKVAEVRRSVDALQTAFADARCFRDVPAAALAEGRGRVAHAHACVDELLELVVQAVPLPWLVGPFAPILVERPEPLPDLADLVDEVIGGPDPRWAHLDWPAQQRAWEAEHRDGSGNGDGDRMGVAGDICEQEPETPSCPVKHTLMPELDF
Target sequence (Q8WTS1 whole entry, looked up): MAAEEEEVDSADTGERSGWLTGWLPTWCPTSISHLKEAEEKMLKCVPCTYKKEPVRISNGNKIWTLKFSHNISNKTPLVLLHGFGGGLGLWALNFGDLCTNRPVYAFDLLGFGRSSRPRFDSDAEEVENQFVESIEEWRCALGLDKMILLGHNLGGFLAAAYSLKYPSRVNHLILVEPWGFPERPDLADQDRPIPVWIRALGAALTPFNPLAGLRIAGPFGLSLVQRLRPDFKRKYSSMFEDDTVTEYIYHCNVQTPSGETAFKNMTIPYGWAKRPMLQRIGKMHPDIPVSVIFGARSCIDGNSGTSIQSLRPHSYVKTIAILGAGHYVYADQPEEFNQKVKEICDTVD
KKLEB tox = reduces viability of KKLEB cystic fibrosis airway cells; KKLEB CF airway cells viability, ATPlite luminescence, overnight; stronger effect = lower value; cells stimulated with P. aeruginosa culture filtrate; activity change (cytotoxicity), % at 5 µM; actives 0.36% (n = 360,000); AID 602141;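 active = corrected activity change at or below -50% at 5 µM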
Peg3 prom inh = reduces Peg3 promoter-driven luciferase expression in HeLa; inhibition, % at 20 µM; HeLa PEG-Prom luciferase reporter, luminescence, overnight; actives 1.7% (n = 360,000); AID 588405;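 active = inhibition of at least 50% at 20 µM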
CF NFkB inh = cystic fibrosis NF-kB activation inhibition; inhibition, % at 5 µM; actives 0.86% (n = 360,000); AID 588850; KKLEB NF-kB-GFP reporter, PAF-induced, GFP fluorescence overnight;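 active = at least 50% inhibition at 5 µM, scaled per plate between neutral and stimulator controls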;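 note: PAF is a Pseudomonas aeruginosa culture filtrate used as stimulus; plate controls were PAF-stimulated DMSO wells for no effect and unstimulated DMSO wells for full effect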
HIF-2a block = HIF-2a inhibition; 786-0 RCC cells HIF-2a reporter, luciferase luminescence, overnight; inhibition, % at 18.8 µM; actives 0.72% (n = 360,000);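 active = inhibition of the luminescence signal of 40% or more relative to plate controls, in a single-dose primary screen at 18.75 µM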
ABHD5 PLIN5 conf = confirmation of human ABHD5-PLIN5 interaction inhibitors; biochemical ABHD5-PLIN5 interaction, luminescence; shares compounds with ABHD5 PLIN5 PPI; actives 67% (n = 2,200); inhibition, % at 4 µM; in the data active = inhibition above about 23%;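 note: 0% = DMSO vehicle wells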
HNF4 split-luc = counter-screen for ABHD5-PLIN5 inhibitors: HNF4 split-luciferase; shares compounds with ABHD5 PLIN5 PPI; HNF4 dimerization, luminescence, biochemical; inhibition, % at 4 µM; actives 77% (n = 2,200);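 active = mean inhibition across replicate wells exceeding the computed hit threshold, cut at about 13% in these data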;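 note: light from luciferase halves that rejoin when HNF4 fusion proteins dimerize; 0% = DMSO only wells and the 100% control is not given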
An asterisk follows results filed as active; . = no result shown. This is a sample that favours compounds with a hit; in the whole collection about 3% have one here.

SMILES	MITF TRPM1 inh	ABHD5 PLIN5 PPI	KKLEB tox	Peg3 prom inh	CF NFkB inh	HIF-2a block	ABHD5 PLIN5 conf	HNF4 split-luc
COc1ccc(CC(=O)n2[nH]c(=O)cc(C)c2=O)cc1OC	-2	42*	7	-2	0	11	65*	87*
CC(=O)Nc1ccc(N2CCOCC2)c(S(=O)(=O)Nc2ccccc2Cl)c1	.	-5	17	-2	-25	-4	.	.
CCCCCCCCCc1conc1C(=O)/C=C/c1oc2c(c1C)CCC(C)C2 (stereo not given)	.	42*	.	.	.	5	37*	-1
O=C(O)CCCC(=O)N1CCOCCOCCOCCOCC1	3	1	-20	6	6	12	.	.
O=C(COC(=O)c1ccc(OC(F)F)cc1)NCCCN1CCCC1=O	3	-4	6	2	4	8	.	.
Clc1ccc2c(N/N=C/c3cccnc3)ccnc2c1	20	4	5	18	-168	-82	.	.
O=C(Nc1ncccc1O)c1ccc(Cl)c(S(=O)(=O)N2CCCCC2)c1	5	-9	-7	-8	1	1	.	.
CCNC(=O)C1(C)CCN(C(=O)c2ccccc2OC(F)(F)F)C1 (stereo not given)	.	-2	-13	5	5	9	.	.
N#C/C(=C/c1ccc(N2CCCCC2)o1)C(=O)Nc1ccc2ccccc2c1	-51	26*	10	-116	-242	-281	37*	31*
CN(C)c1ccc(CNC(=O)CCS(=O)(=O)c2ccc3c(c2)n(C)c(=O)c(=O)n3C)cc1	.	-4	-2	-2	-6	2	.	.
Cc1ccc(Nc2nc3c(c(=O)[nH]2)CCCC3)cc1	-34	-1	4	-176	-5	-259	.	.
Cc1ccc(S(=O)(=O)c2c(N)n(Cc3ccco3)c3nc4ccccc4nc23)cc1C	17	28*	-1	49	-38	13	52*	48*
COc1ccc(CNC(=O)C2CCN(C(=O)[C@@H]3Cc4ccccc4CN3)CC2)cc1	-1	2	-11	-9	-12	3	.	.
COc1cc(CC(=O)OCC(=O)NCc2cccs2)cc(OC)c1OC	-6	3	1	14	-2	16	.	.
Cc1ccc(NC(=O)C2CCC(CNC(=O)[C@@H]3Cc4ccccc4CN3)CC2)c(C)c1 (stereo not given in full)	13	10	0	-2	-12	-10	.	.
CC(Sc1nc2cc([N+](=O)[O-])ccc2n1-c1ccc(F)cc1)C(=O)NCc1ccc2c(c1)OCO2 (stereo not given)	-1	11	10	24	-32	12	.	.
Cc1nn(CC(=O)Nc2ccccn2)c(C)c1[N+](=O)[O-]	4	73*	2	3	10	0	2	-4
O=C(NCc1cccc(Cl)c1)C1Cc2c(-c3ccccc3Oc3ccccc3)ccnc2O1 (stereo not given)	.	6	9	21	-8	20	.	.
CC(C)c1nc(Cl)c(C#N)c2c1CCC2	-8	-8	-4	-13	34	1	.	.
Nc1nnc(-c2cc3ccccc3oc2=O)s1	-25	-1	7	-199	-22	-188	.	.
O=C(Nc1nc2ccccc2[nH]1)NC1CCCCC1	-20	102*	3	-209	2	-156	4	3
CSc1nc(O)c(C(c2cccc([N+](=O)[O-])c2)c2c(O)nc(SC)[nH]c2=O)c(=O)[nH]1	6	25*	10	-8	6	13	1	18*
N#CC1=C(N)NC(=S)C(C(N)=O)C1c1ccccc1F (stereo not given)	-8	38*	0	-1	-18	10	-11	84*
COc1cc(/C=N/Nc2nc(Nc3ccc(C)cc3)nc(-n3nc(C)cc3C)n2)cc(OC)c1OC	13	-3	7	48	48	-3	.	.
O=C(NCCCN1CCOCC1)c1ccc(CSc2ccc(Cl)cc2)cc1	-6	27*	-6	-14	0	-12	9	3
SMILES	MITF TRPM1 inh	ABHD5 PLIN5 PPI	KKLEB tox	Peg3 prom inh	CF NFkB inh	HIF-2a block	ABHD5 PLIN5 conf	HNF4 split-luc
COc1ccc(OC(=O)c2cnc3n(c2=O)CCS3)cc1	6	41*	-5	8	8	12	0	1
O=c1[nH]c(=S)[nH]cc1Oc1ccccc1	1	-4	-18	-5	-2	1	.	.
CSc1nc(O)c(C(c2ccc(O)cc2)c2c(O)nc(SC)[nH]c2=O)c(=O)[nH]1	-1	50*	-2	6	6	21	83*	81*
COc1ccccc1-c1ncn(Cc2cccc(-c3ccccc3)c2)c1-c1ccco1	.	25*	.	.	.	3	22*	37*
Cc1ccsc1/C=N/NC(=O)CNC(=O)c1ccco1	3	-2	-20	-14	1	-16	.	.
Cc1ccc(-c2nn(-c3ccccc3)cc2CN(Cc2ccccc2)C(=O)c2ccco2)o1	5	38*	5	65*	-2	26	15	21*
Nc1ccc2nc(-c3ccc(N)c(Cl)c3)[nH]c2c1	-29	5	0	-254	-27	-137	.	.
CC(=O)Nc1cccc(C(=O)/C=C/c2ccc(C)cc2)c1	23	49*	-8	97*	36	-18	87*	82*
C=CCN(CC=C)Cc1c(O)ccc2c1oc(=O)c1ccccc12	-4	68*	4	7	-15	-5	14	17*
COc1ccc(CCNc2ccc(S(N)(=O)=O)cn2)cc1	-3	7	-5	-22	-11	-5	.	.
N#C/C(=C/c1ccc(N2CCOCC2)o1)c1nc2ccccc2[nH]1	-1	27*	0	-45	-48	-152	32*	50*
C=C1C(=O)C23C(O)C1CCC2C12CCCC(C)(COC(C)=O)C1C(O)C3(O)OC2 (stereo not given)	97*	91*	-91*	107*	91*	93*	92*	113*
COc1ccc(C2CC(c3cccs3)=NN2C(=O)c2ccccc2)cc1OC (stereo not given)	-8	1	5	8	2	10	.	.
CCOC(=O)C1=C(O)/C(=C/c2ccc(-c3ccccc3C(=O)O)o2)SC1=Nc1ccc(C)cc1	1	27*	-2	15	28	26	12	9
C=CCOc1ccc(/C=C/C(=O)Nc2ccc(C(=O)NC)cc2)cc1	0	3	4	-2	20	-11	.	.
